Laboratory results reported in PubChem BioAssay (NCI).
About 83,000 compounds went through this panel and 20% of them were active in at least one assay; those are over-represented in the sample as a whole.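 In brief: 96-well plates, 48 h treatment, single concentration, percent growth endpoint.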 Unmarked numbers belong to inactive results. Activity calls are given as the source filed them. The calls were made as follows: active = growth percent below 10; inactive = the rest.

These compounds were tested on A498 renal (assay: NCI-60 one-dose screen, 48 h (100 = growth as untreated, 0 = no growth, -100 = all killed)). Conditions: 10 µM unless noted.
Compound CC(C)c1sc(NC(=O)c2cc(NC(=O)c3cc(NC(=O)c4nccn4C)cn3C)cn2C)nc1C(=O)NCCCN(C)C has a growth of 116%.
COc1c(F)ccc(C(=O)Nc2ccc3nc(NC(=O)C4CCCN(S(=O)(=O)c5ccc(Cl)cc5)C4)sc3c2)c1F (stereo not given) gave a growth of 96.4%.
For O=C(N1c2ccccc2Sc2ccccc21)n1ccc2cccnc21, the growth was 109%.
With Cn1cc(-c2cc(N)n3nc(-c4cn(C)c5ncc(Br)cc45)cc3n2)c2cc(Br)cnc21 the growth was 114%.
Work on CC1=C(C#N)C2=NNCC(c3ccccc3)=NN2C(c2ccccc2)=C1 yielded a growth of 132%.
Work on C=C1CC[C@@H]2[C@]3(C)COC(c4cn[nH]c4-c4ccc(F)cc4)O[C@@H]3CC[C@@]2(C)[C@@H]1C/C=C1/C(=O)OCC1O (stereo not given in full) yielded a growth of 146%.

These compounds were tested on CCRF-CEM leukemia in the same assay as above. Conditions: 10 µM unless noted.
Cn1cc(-c2cc3nc(-c4cn(C)c5ncccc45)cc(N)n3n2)c2cc(Cl)ccc21 was tested, and the growth was -14.4% (active).
Compound CC12CC[C@@H]3[C@]4(C)COC(c5c(F)cccc5F)O[C@@H]4CC[C@@]3(C)[C@@H]1CC(C1=CCOC1=O)O2 (stereo not given in full) has a growth of 74.8%.
Cc1nc(Nc2ncc(C(=O)Nc3c(C)cccc3Cl)s2)cc(N2CCN(CCCNC(=O)COc3ccc(C4CCC(=O)NC4=O)cc3)CC2)n1 (stereo not given) showed a growth of 95.1%.
With Cn1cc(NC(=O)c2cc(NC(=O)c3ccc(/C=C/c4ccccc4)cc3)cn2C)cc1C(=O)NCCCN1CCOCC1 the growth was -8.72% (active).
With Cc1ccccc1[C@H]1C(C(=O)c2ccc(Cl)cc2)C2(N[C@@H]1c1ccccc1)C(=O)Nc1ccc(Br)cc12 (stereo not given in full) the growth was 5.11% (active).
In the case of Brc1ccc(N/N=C/c2c[nH]c3ccc(Br)cc23)nc1, the growth was -37.7% (active).
For C=C1CCC2C3(C)COC(c4ccccc4)OC3CCC2(C)C1CC(Sc1ccccc1)C1=CCOC1=O (stereo not given), the growth was -1.92% (active).
Clc1cccc(N/N=C/c2c[nH]c3ccc(Br)cc23)n1 was tested, and the growth was -14.8% (active).
Compound COc1c(F)ccc(C(=O)Nc2ccc3nc(NC(=O)C4CCCN(S(=O)(=O)c5cccc(C(F)(F)F)c5)C4)sc3c2)c1F (stereo not given) has a growth of 88.7%.
In the case of CC(=O)/C=C/c1cccc2c1C(=O)NC(C)(c1cc3cc(Br)ccc3oc1=O)N2 (stereo not given), the growth was 0.825% (active).
O=c1[nH]c(=O)c2c(-c3cc4ccccc4oc3=O)ccnc2[nH]1 showed a growth of 101%.
Compound O=C(/C=C/Nc1ccc2oc(=O)ccc2c1)c1cc2cc(Br)ccc2oc1=O has a growth of 120%.
For CC1(c2cc3cc(Cl)ccc3oc2=O)NC(=O)c2c(/C=C/C(=O)OC3CC4CCC3(C)C4(C)C)cccc2N1 (stereo not given), the growth was 59.4%.
Compound COc1ccc(-c2ccnc(SCc3cc4ccccc4[nH]c3=O)n2)cc1OC has a growth of 106%.
CC12CC[C@@H]3[C@]4(C)COC(c5cn[nH]c5-c5cccc(Br)c5)O[C@@H]4CC[C@@]3(C)[C@@H]1CC(C1=CCOC1=O)O2 (stereo not given in full) was tested, and the growth was 9.66% (active).
Compound COc1ccc2c(c1)c(/C=N/Nc1ccc3ccccc3n1)cn2C has a growth of 10.8%.
With CN(C)CCOc1ccc(C(=O)C2[C@H](c3ccc(Cl)cc3)[C@@H](c3ccccc3)NC23C(=O)Nc2ccc(Br)cc23)cc1 (stereo not given in full) the growth was 43.9%.
In the case of O=c1[nH]c2ccc(Cl)cc2cc1CSc1nccc(-c2ccc(Cl)cc2)n1, the growth was 113%.
Compound COc1cccc(/C=C/c2nc3ccccc3c(=O)n2CC(=O)Nc2ccc(Cl)cc2)c1 has a growth of 86.1%.
In the case of CCCSc1nc(Nc2ccc(S(N)(=O)=O)cc2)c(C#N)c(-c2cc(OC)c(OC)c(OC)c2)n1, the growth was 8.03% (active).
For COc1ccc(/C=C/c2nc3ccccc3c(=O)n2CC(=O)Nc2ccc(Cl)cc2)cc1, the growth was 108%.
For Cn1cc(-c2cc3nc(-c4cn(C)c5ncc(Br)cc45)cc(N)n3n2)c2cc(Cl)ccc21, the growth was -37.4% (active).
Cc1ccc([C@H]2C(C(=O)c3ccc(Cl)cc3)C3(N[C@@H]2c2ccccc2)C(=O)Nc2ccc(Cl)cc23)cc1 (stereo not given in full) showed a growth of 66.3%.
With O=C(Cn1c(/C=C/c2ccccc2)nc2ccccc2c1=O)Nc1ccc(Cl)cc1 the growth was 85.6%.
Work on CC12CC[C@@H]3[C@]4(C)COC(c5cn[nH]c5-c5cccc(Cl)c5)O[C@@H]4CC[C@@]3(C)[C@@H]1CC(C1=CCOC1=O)O2 (stereo not given in full) yielded a growth of 25.5%.
For CCCCSc1nc(Nc2ccc(S(N)(=O)=O)cc2)c(C#N)c(-c2cc(OC)c(OC)c(OC)c2)n1, the growth was 22.1%.
With CCOC(=O)/C=C/c1cccc2c1C(=O)NC(C)(c1cc3cc(Cl)ccc3oc1=O)N2 (stereo not given) the growth was 37.4%.
O=C(c1ccc(OCCN2CCOCC2)cc1)C1[C@H](c2ccc(Cl)cc2)[C@@H](c2ccccc2)NC12C(=O)Nc1ccc(Cl)cc12 (stereo not given in full) was tested, and the growth was 31%.
CC(C)c1sc(NC(=O)c2cc(NC(=O)c3cc(NC(=O)c4nccn4C)cn3C)cn2C)nc1C(=O)NCCCN(C)C gave a growth of 19.3%.
Compound COc1c(F)ccc(C(=O)Nc2ccc3nc(NC(=O)C4CCCN(S(=O)(=O)c5ccc(Cl)cc5)C4)sc3c2)c1F (stereo not given) has a growth of 85.5%.
O=C(N1c2ccccc2Sc2ccccc21)n1ccc2cccnc21 was tested, and the growth was 63.2%.
Cn1cc(-c2cc(N)n3nc(-c4cn(C)c5ncc(Br)cc45)cc3n2)c2cc(Br)cnc21 was tested, and the growth was 3.66% (active).
In the case of CC1=C(C#N)C2=NNCC(c3ccccc3)=NN2C(c2ccccc2)=C1, the growth was 110%.
C=C1CC[C@@H]2[C@]3(C)COC(c4cn[nH]c4-c4ccc(F)cc4)O[C@@H]3CC[C@@]2(C)[C@@H]1C/C=C1/C(=O)OCC1O (stereo not given in full) was tested, and the growth was -3.97% (active).
